Laboratory results reported in PubChem BioAssay (NCATS).
Inconclusive results are not listed. A call without a number means that no potency is given here. Calls of active or inactive are those of the source. Unless noted, calls follow the shape of the dose curve; as a rule, active = well fitted curve in the direction sought with a large enough effect; inconclusive = small, poorly fitted or top-dose-only effect, or another doubt; inactive = no such curve, though single readings can be large; an effect the other way counts as inactive or inconclusive.

Assays:
[1] = molecular target: Glucagon-like peptide 1 receptor (Homo sapiens) (UniProt P43220); experiment: qHTS of GLP-1 Receptor Agonists: LOPAC Validation (AID 624148);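 also: luminescence from a luciferase reporter switched on by cAMP; higher luminescence signal means agonism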
Method in brief: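 Agonism scored as increased luciferase luminescence driven by cAMP in HEK293 clones carrying GLP-1R. Cells settled 12 hours, received compound for 4-6 hr at 37 deg C, 5% CO2, and were read after 12 min detection reagent at RT.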

[2] = HTS Assay for Allosteric Antagonists of the Human D2 Dopamine Receptor: Hit Validation in HTRF (AID 624455); also: potency is read from the fitted curve at half-maximal effect;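 also: stable D1 dopamine receptor cell line scored for blocking the D1 response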
Method in brief: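 Hits were examined in an HTRF assay using cells stably expressing the D1 dopamine receptor, scoring inhibition of the D1-mediated response. The preceding primary screen tracked calcium flux after an EC80 dopamine addition in force-coupled, inducible Hek293 Trex D2 cells.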

[3] = Cytotoxicity counterscreen for NFkB agonists and antagonists (AID 624476); also: potency is read from the fitted curve at half-maximal effect
[4] = Cell Proliferation Assay against the TMD8 Cell Line (AID 651645); settings: TMD8 DLBCL cell line proliferation/viability; at 46.1 µM (top of the series) unless noted;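 also: cells exposed to compound for 48 h before reading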
Method in brief: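 Cell viability of the ABC DLBCL line TMD8 is measured by CellTiter-Glo luminescence following a 48-hour incubation with compound. Percent activity uses DMSO as 100% and 9.2 uM bortezomib (final) as 0%.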

[5] = Cell Proliferation Assay against the TMD8 Cell Line (Caspase readout at 8 hrs) (AID 651713); also: potency is read from the fitted curve at half-maximal effect
Method in brief: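 TMD8 cells (500/well) in phenol red-free RPMI with 5% FBS were treated with compounds for 8 h at 37C, 5% CO2. Caspase-Glo 3/7 luminescence was read after 15 min at room temperature and normalised to DMSO (0%) and 9.2 uM bortezomib (100%).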

[6] = qHTS Assay for Identification of Small Molecule Agonists for NFkB Signaling Pathway. (AID 624478);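 also: compounds tested together with TNF alpha at its EC50 of 10 pM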
Method: The TNF alpha/NFkB signaling pathway was assayed in NFkB-bla cells (Invitrogen), a ME-180 cervical carcinoma line containing a stably integrated beta-lactamase reporter gene controlled by a NFkB response element. This reporter is induced by TNF alpha at 10 pM EC50 and inhibited by the proteosome inhibitor MG-132 at approximately 100 nM IC50. The assay was screened at the EC50 of TNF alpha activation to identify activators of TNF alpha/NFkB signaling
Cells were trypsinized, washed in assay medium (AM, OPTI MEM with 0.5% fetal bovine serum, 0.1 mM nonessential amino acids, 1 mM sodium pyruvate, 10mM HEPES pH 7.3, 100U/ml penicillin, and 100 ug/ml streptomycin) and plated at 1000 cells/5 uL/well into black clear-bottom 1536 well plates. After an overnight incubation at 37 C and 5% CO2, 23 nL of compound were delivered by a pin tool, 1 uL of TNF alpha (10 pM final concentration in AM) was added and plates were incubated at 37 C for 5 hrs. One uL of LiveBLAzerTM detector mix (Invitrogen) was added, the plates incubated at room temperature for 2 hrs, and fluorescence intensity at 460 and 530 nm emission was measured at 405 nm excitation by an Envision (Perkin Elmer).

[7] = qHTS Assay for Identification of Small Molecule Antagonists for NFkB Signaling Pathway. (AID 624479; calls by dose curve;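 also: pathway stimulated with TNF alpha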; also: potency is read from the fitted curve at half-maximal effect)
[8] = qHTS of Nrf2 Activators: LOPAC Validation (AID 624149)
Method in brief: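 AREc32 cells carrying an ARE-driven firefly luciferase were grown overnight in OPTI-MEM with 5% FBS, then exposed to compounds for 24 hr at 37 deg C. Luciferase signal was read after 30 min with Steady-Glo at RT.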

[9] = Cell Proliferation Assay against the TMD8 Cell Line (Caspase readout at 16 hrs) (AID 651712); also: potency is read from the fitted curve at half-maximal effect
Method in brief: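 Apoptotic response of TMD8 cells was judged from caspase 3/7 activation following a 16 hour compound incubation at 37 °C. Luminescent signal was converted to percent activity, with DMSO set as 0% and 9.2 uM final bortezomib as 100%.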

Glucagon-like peptide 1 receptor (Homo sapiens), sequence (P43220 whole entry, looked up): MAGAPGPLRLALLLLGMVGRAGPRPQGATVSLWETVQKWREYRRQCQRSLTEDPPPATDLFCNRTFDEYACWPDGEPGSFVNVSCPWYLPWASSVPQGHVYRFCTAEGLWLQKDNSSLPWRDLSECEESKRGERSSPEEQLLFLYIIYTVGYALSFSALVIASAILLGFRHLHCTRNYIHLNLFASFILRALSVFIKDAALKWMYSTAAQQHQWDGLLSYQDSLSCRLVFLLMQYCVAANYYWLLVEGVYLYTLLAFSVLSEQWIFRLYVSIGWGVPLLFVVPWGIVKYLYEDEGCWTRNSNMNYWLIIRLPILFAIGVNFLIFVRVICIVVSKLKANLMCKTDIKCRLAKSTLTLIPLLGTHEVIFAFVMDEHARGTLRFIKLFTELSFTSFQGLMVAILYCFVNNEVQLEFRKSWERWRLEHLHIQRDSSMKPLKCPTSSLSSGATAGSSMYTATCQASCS

For `COc1ccc2c(c[n+](C)c3c4cc5c(cc4ccc23)OCO5)c1OC`, the outcome [1] was “inactive”, the Potency [2] was “inactive” and the Potency [3] was 23.5 µM (active). For the same compound, the viability (% of control) [4] was 3.33% and the Potency [5] was 2.96 µM (active).

For `Cc1ccccc1-n1c(Cn2cnc3c(N)ncnc32)nc2cccc(C)c2c1=O`, the Potency [3] was 13.2 µM (active), the outcome [6] was “inactive” and the Potency [7] was “inactive”. For the same compound, the viability (% of control) [4] was 15.8%.

In the case of `Oc1ccc2c3c1O[C@H]1c4[nH]c5c(c4C[C@@]4(O)[C@@H](C2)N(CC2CC2)CC[C@]314)C[C@@]1(O)[C@H]2Cc3ccc(O)c4c3[C@@]1(CCN2CC1CC1)[C@H]5O4`, the outcome [1] is reported as “inactive”, the outcome [8] is reported as “inactive” and the Potency [2] is reported as “inactive”.

With `CC(Cc1ccc(O)cc1)NCC(O)c1cc(O)cc(O)c1` (configuration not stated) the outcome [8] was “inactive” and the Potency [2] was “inactive”.

In the case of `O=C(Cc1ccc(Cl)c(Cl)c1)N1CCCCC1CN1CCCC1` (configuration not stated), the outcome [1] is reported as “inactive”, the outcome [8] is reported as “inactive” and the Potency [2] is reported as “inactive”.

For `CC[C@@H](C(=O)O)C1CC[C@H](C)C([C@@H](C)[C@H](O)[C@H](C)C(=O)[C@H](CC)C2O[C@]3(C=C[C@@H](O)[C@]4(CC[C@@](C)(C5CC[C@](O)(CC)[C@H](C)O5)O4)O3)[C@H](C)C[C@@H]2C)O1` (some centres not stated), the Potency [3] was 8.33 µM (active) and the Potency [7] was 11.9 µM (active).

In the case of `CN1C2CCC1CC(OC(=O)c1cc(Cl)cc(Cl)c1)C2` (configuration not stated), the outcome [1] is reported as “inactive”, the outcome [8] is reported as “inactive” and the Potency [2] is reported as “inactive”.

In the case of `O=C(N[C@H]1CN2CCC1CC2)c1ccc(Cl)cc1`, the outcome [1] is reported as “inactive”, the outcome [8] is reported as “inactive” and the Potency [2] is reported as “inactive”.

In the case of `NC1CCc2cc(O)c(O)cc2C1` (configuration not stated), the outcome [1] is reported as “inactive”, the outcome [8] is reported as “inactive” and the Potency [2] is reported as 0.0164 µM (active).

In the case of `CCCN1CCO[C@@H]2c3cc(O)ccc3OC[C@H]21`, the outcome [1] is reported as “inactive”, the outcome [8] is reported as “inactive” and the Potency [2] is reported as “inactive”.

In the case of `NCc1cc(=O)[nH]o1`, the outcome [1] is reported as “inactive”, the outcome [8] is reported as “inactive” and the Potency [2] is reported as “inactive”.

For `O=C(O)CC[N+](=O)[O-]`, the outcome [1] was “inactive”, the outcome [8] was “inactive” and the Potency [2] was “inactive”.

With `CC[C@H](CO)Nc1nc(NCc2ccccc2)c2ncn(C(C)C)c2n1` the Potency [7] was 11.9 µM (active).

With `CC1CC(C)C(=O)C(C(O)CC2CC(=O)NC(=O)C2)C1` (configuration not stated) the Potency [3] was “inactive”, the outcome [6] was “inactive” and the Potency [7] was 1.09 µM (active). The viability (% of control) [4] was 1.51% [at 92.2 µM], the Potency [9] was 1.91 µM (active) and the Potency [5] was 17.1 µM (active).

For `O=C(Oc1ccc([N+](=O)[O-])cc1)N1CCC(C(O)(c2ccc3c(c2)OCO3)c2ccc3c(c2)OCO3)CC1`, the Potency [3] was “inactive”, the outcome [6] was “inactive” and the Potency [7] was “inactive”. For the same compound, the viability (% of control) [4] was 68.8% and the Potency [5] was “inactive”.

For `CC(=O)Nc1ccc(OC[C@](C)(O)C(=O)Nc2ccc([N+](=O)[O-])c(C(F)(F)F)c2)cc1`, the Potency [3] was “inactive”, the outcome [6] was “inactive” and the Potency [7] was “inactive”. For the same compound, the viability (% of control) [4] was 86.6%, the Potency [9] was “inactive” and the Potency [5] was “inactive”.

In the case of `CC(C)[C@]12O[C@H]1[C@@H]1O[C@]13[C@]1(O[C@H]1C[C@H]1C4=C(CC[C@@]13C)C(=O)OC4)[C@@H]2O`, the Potency [3] is reported as 0.0332 µM (active), the outcome [6] is reported as “inactive” and the Potency [7] is reported as 0.0335 µM (active). For the same compound, the viability (% of control) [4] was 3.13%, the Potency [9] was 0.0132 µM (active) and the Potency [5] was 0.132 µM (active).

In the case of `O=C1CCCN1CC#CCN1CCCC1`, the outcome [1] is reported as “inactive”, the outcome [8] is reported as “inactive” and the Potency [2] is reported as “inactive”.

For `Cc1nc(-c2ccc(-c3ccc(C(=O)N4CCc5cc6c(cc54)C4(CCN(C)CC4)CO6)cc3)c(C)c2)no1`, the Potency [3] was “inactive”, the outcome [6] was “inactive” and the viability (% of control) [4] was 2.26%.

In the case of `CCOc1ccc(Nc2nc(-c3c(C)nc4ccccn34)cs2)cc1`, the Potency [7] is reported as 0.335 µM (active).

In the case of `CC(C)(C)c1[nH]cnc1C=c1[nH]c(=O)c(=Cc2ccccc2)[nH]c1=O`, the Potency [3] is reported as 18.7 µM (active), the Potency [7] is reported as 16.8 µM (active) and the Potency [9] is reported as 0.0235 µM (active). The Potency [5] was 0.059 µM (active).

For `COCCn1c2c([n+](Cc3cnccn3)c1C)C(=O)c1ccccc1C2=O`, the Potency [7] was 0.0047 µM (active).

With `C=CCON=C(C[C@H]1O[C@@H]2O[C@]3(C)CC[C@@H]4[C@H](C)CC[C@@H]([C@H]1C)[C@@]24OO3)[C@H]1O[C@@H]2O[C@]3(C)CC[C@H]4[C@H](C)CC[C@@H]([C@@H]1C)[C@@]24OO3` the outcome [6] was “inactive”, the Potency [7] was 16.8 µM (active) and the viability (% of control) [4] was 10.2%. The Potency [9] was 0.0833 µM (active) and the Potency [5] was “inactive”.

In the case of `Cc1c(C(=O)Nc2cccc(C(F)(F)F)c2)cc(-c2ccccc2)n1CCCN1CCOCC1`, the Potency [3] is reported as “inactive”, the outcome [6] is reported as “inactive” and the viability (% of control) [4] is reported as 3.39%.

With `Cc1nc2cnc3ccc(C#Cc4cccnc4)cc3c2n1-c1ccc(C(C)(C)C#N)cc1` the Potency [7] was 18.8 µM (active).

In the case of `CCCCc1ccc(C(=O)O)nc1`, the outcome [1] is reported as “inactive”, the outcome [8] is reported as “inactive” and the Potency [2] is reported as “inactive”.

In the case of `CNCCc1ccc(O)c(O)c1`, the outcome [8] is reported as “inactive” and the Potency [2] is reported as 0.13 µM (active).

With `C[C@@]12O[C@@H](C[C@]1(O)CO)n1c3ccccc3c3c4c(c5c6ccccc6n2c5c31)CNC4=O` the Potency [7] was 1.49 µM (active).

In the case of `Cn1cnc(CCN)c1`, the outcome [1] is reported as “inactive”, the outcome [8] is reported as “inactive” and the Potency [2] is reported as “inactive”.

For `NC(N)=NOCCC(N)C(=O)O` (configuration not stated), the outcome [1] was “inactive”, the outcome [8] was “inactive” and the Potency [2] was “inactive”.

In the case of `Cc1cnc(Nc2ccc(F)cc2Cl)nc1-c1c[nH]c(C(=O)N[C@H](CO)c2cccc(Cl)c2)c1`, the Potency [3] is reported as 26.4 µM (active) and the Potency [7] is reported as 16.8 µM (active).

For `O=C(Nc1cc(C(F)(F)F)cc(C(F)(F)F)c1)c1cc(Cl)ccc1O`, the Potency [7] was 14.9 µM (active).

With `CO[C@H]1C=CC=C(C)C(=O)NC2=CC(=O)C(NCCN(C)C)=C(C[C@@H](C)C[C@H](OC)[C@@H](O)[C@@H](C)C=C(C)[C@@H]1OC(N)=O)C2=O` the Potency [3] was 20.9 µM (active) and the Potency [7] was 0.0008 µM (active).

In the case of `NC(=O)CN1CC(O)CC1=O` (configuration not stated), the outcome [1] is reported as “inactive”, the outcome [8] is reported as “inactive” and the Potency [2] is reported as “inactive”.

With `c1cc(-c2cnn3cc(-c4ccc(OCCN5CCCCC5)cc4)cnc23)ccn1` the Potency [7] was 9.43 µM (active) and the Potency [5] was 23.5 µM (active).

In the case of `C1=CCOCc2cc(ccc2OCCN2CCCC2)Nc2nccc(n2)-c2cccc(c2)OCC1`, the Potency [7] is reported as 0.943 µM (active).

`Nc1nc(-c2nn(Cc3ccccc3F)c3ncccc23)nc(N)c1N1CCOCC1` gave a viability (% of control) [4] of 91.5%.

Work on `CCCCN1CCC(CNC(=O)c2c3n(c4ccccc24)CCCO3)CC1` yielded a viability (% of control) [4] of 119%.
